Compound activity from PubChem.
AmpC inh detg = AmpC beta-lactamase inhibition with detergent present | P00811 | AmpC hydrolysis of nitrocefin, absorbance 480 nm, 0.01% Triton | Potency, µM (highest dose often 114 µM), for the others: top-dose activity change, negative = inhibition, most hits filed as inhibitors | 0.041% of 370,000 active;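 further: potency means the concentration at half of the fitted maximal effect; 0% = no-compound wells and -100% = no-enzyme wells; nearly all actives have a fitted effect of over 25% in size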
Target sequence (P00811 whole entry, looked up): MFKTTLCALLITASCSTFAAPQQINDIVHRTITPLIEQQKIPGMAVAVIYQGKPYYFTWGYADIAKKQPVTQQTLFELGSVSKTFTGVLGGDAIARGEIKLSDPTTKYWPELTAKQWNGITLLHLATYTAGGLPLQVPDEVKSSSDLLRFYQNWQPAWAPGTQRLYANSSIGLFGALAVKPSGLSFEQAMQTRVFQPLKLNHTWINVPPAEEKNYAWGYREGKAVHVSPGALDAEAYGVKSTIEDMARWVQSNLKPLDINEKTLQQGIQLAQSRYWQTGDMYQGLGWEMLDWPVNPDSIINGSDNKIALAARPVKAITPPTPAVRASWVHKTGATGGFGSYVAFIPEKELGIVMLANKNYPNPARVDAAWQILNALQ
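AmpC (5.3 nM in the dispensed reagent) in 20 mM phosphate pH 7.0 with 0.01% (detergent screen) or 0.0001% Triton X-100 was preincubated with compounds for 15 min at room temperature. Nitrocefin was then added from an 800 uM solution, and hydrolysis was followed at 480 nm.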
NS1 function inh = blocks influenza NS1 protein function; Potency, µM (doses to about 46.1 µM), for the others: at the highest dose activity, positive = more growth; 0.4% of 270,000 active; calls by dose curve; further: potency means the concentration at half of the fitted maximal effect; actives are rising curves; nearly all actives have a fitted effect of over 50% in size
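Recovery from NS1-induced slow growth read by OD600 in budding yeast switched to galactose assay medium (pH 6.0, -URA) at 1:100 dilution. Compound 23 nl per well; the matching strain lacking NS1 serves as control.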
Shiga toxin inh = Shiga toxin inhibition; Vero cells, Shiga toxin protein synthesis inhibition reporter; inhibition, % at 38.7 µM; 9.2% of 290,000 active; AID 2315; in the data active means inhibition mostly above about 28%, no sharp cut-off; inactive means mostly below about 43%; further: 0% is about no effect
Cycloheximide cs = counter-screen for Shiga toxin inhibitors: cycloheximide protein synthesis inhibition. cell reporter, cycloheximide protein synthesis inhibition counterscreen. 12% of 300,000 active. max response, %; in the data active means max response mostly above about 13%, no sharp cut-off; inactive means mostly below about 14%; further: read at 38.3 µM for the half of the compounds with a filed dose; 0% is about no effect
AmpC inh no detg = blocks E. coli AmpC beta-lactamase in detergent-free assay. AmpC nitrocefin hydrolysis, absorbance 480 nm, 0.0001% Triton. 0.52% of 330,000 active. AID 485341. Potency, µM (highest dose often 57.1 µM), without a hit: at the highest dose activity change, negative = inhibition, hits mostly inhibitors. P00811;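 further: potency means the concentration at half of the fitted maximal effect; plate controls were no compound for no effect and no enzyme for full effect; nearly all actives have a fitted effect of over 20% in size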
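20 mM phosphate pH 7.0 + 0.01% (detergent screen) or 0.0001% Triton X-100; 5.3 nM AmpC reagent; cpd preinc 15 min RT; nitrocefin (800 uM stock) to start; A480 q20 s × 4 min; Activity was normalised to no-enzyme and no-compound control wells.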
Starred values were filed as active, the others as inactive; [ ] = another dose, or the depositor's remark. The sample as a whole holds a higher share of hits than the screen did. Unless noted, the call rests on the fitted dose curve; in most records, active means well fitted curve in the direction sought with a large enough effect; inconclusive means small, poorly fitted or top-dose-only effect, or another doubt; inactive means no such curve, though single readings can be large; an effect the other way counts as inactive or inconclusive.

`O=C(NC(=S)NNC(=O)c1ccccc1O)c1ccco1` gave AmpC inh detg inconclusive, NS1 function inh -40%, Shiga toxin inh -4, Cycloheximide cs 21* and AmpC inh no detg -13%.
For Oc1ccc(COCc2ccccc2)c2cccnc12 the results were AmpC inh detg -13%, NS1 function inh -93%, Shiga toxin inh 147*, Cycloheximide cs 68* and AmpC inh no detg -25%.
Cc1ccc(C(=O)NNC(=S)Nc2cccc3ccccc23)s1 was read as AmpC inh detg 1%, NS1 function inh 4%, Shiga toxin inh 67*, Cycloheximide cs 30* and AmpC inh no detg -35%.
For O=C(OCC(=O)N1CCCC1)c1ccc(OC(F)(F)F)cc1 the results were AmpC inh detg 4%, NS1 function inh -3%, Shiga toxin inh 70, Cycloheximide cs 22* and AmpC inh no detg -1%.
CCCOC(=O)C1C2C=CC3(CN(c4ccc(Cl)c(F)c4)C(=O)C13)O2 (stereo not drawn) was read as AmpC inh detg 5%, NS1 function inh -3%, Shiga toxin inh -1, Cycloheximide cs -1 and AmpC inh no detg 7.1µM*.
CCn1c(C)nc2cc(NC(=O)Nc3cccc(C(C)=O)c3)ccc21 was read as AmpC inh detg 1%, NS1 function inh 2%, Shiga toxin inh 46, Cycloheximide cs 21* and AmpC inh no detg -9%.
For O=[N+]([O-])c1cc(/C=N/NC(=S)Nc2ccccc2Cl)ccc1Cl the results were AmpC inh detg inconclusive, Shiga toxin inh 21, Cycloheximide cs 10 and AmpC inh no detg -34%.
Cc1ccc(NS(=O)(=O)c2ccc3c(c2)CC(C)N3C(=O)C2CCC2)cc1Cl (stereo not drawn) was read as AmpC inh detg -4%.
`Cc1c(NC(=O)C(C)OC(=O)/C=C/c2ccc3c(c2)OCO3)c(=O)n(-c2ccccc2)n1C` (stereo not drawn) gave AmpC inh detg 6%, Shiga toxin inh 89*, Cycloheximide cs 37* and AmpC inh no detg -15%.
`O=C(NCCc1c[nH]c2ccccc12)c1ccccc1O` gave Shiga toxin inh 29* and Cycloheximide cs 38*.
For CCCCOc1ccc(CN2CCN(CC)CC2)cc1 the results were AmpC inh detg inconclusive, NS1 function inh -2%, Shiga toxin inh -2, Cycloheximide cs 12 and AmpC inh no detg -11%.
`CN(c1ccccc1)c1nc(N)c([N+](=O)[O-])c(N2CCCCC2)n1` gave AmpC inh detg -11%, NS1 function inh -2%, Shiga toxin inh 61*, Cycloheximide cs 32* and AmpC inh no detg -19%.
`Cc1cnc(NC(=O)CCCSc2nc3ccccc3s2)s1` gave AmpC inh detg -13%, NS1 function inh -7%, Shiga toxin inh 31, Cycloheximide cs -3 and AmpC inh no detg -52%.
For C=CCOC(=O)/C(=C\C=C\c1ccccc1)NC(=O)c1ccccc1 the results were AmpC inh detg -7%, NS1 function inh -1%, Shiga toxin inh 22, Cycloheximide cs 18* and AmpC inh no detg -40%.
Screening Cc1cc(Br)ccc1OCC(=O)N1CCCCCC1 returned AmpC inh detg -10%, NS1 function inh -2%, Shiga toxin inh 27, Cycloheximide cs 25* and AmpC inh no detg 24%.
Screening O=C(Nc1cccnc1)C1COc2ccccc2O1 (stereo not drawn) returned AmpC inh detg -4%, NS1 function inh -23%, Shiga toxin inh -12, Cycloheximide cs 8 and AmpC inh no detg -9%.
O=C(CCNS(=O)(=O)c1cccc2nsnc12)Nc1ccc(F)cc1 was read as AmpC inh detg 7%.
For CCc1ccc(NC2=NCCCS2)cc1 the results were AmpC inh detg -8%, NS1 function inh -4%, Shiga toxin inh 35*, Cycloheximide cs 15* and AmpC inh no detg -21%.
`Cc1csc(NC(=O)CSc2nc3ccccc3s2)n1` gave AmpC inh detg inconclusive, NS1 function inh -58%, Shiga toxin inh 24, Cycloheximide cs -1 and AmpC inh no detg -34%.
`Cc1ccc2cc(/C=N/NC(=O)[C@H]3C[C@@H]3c3ccccc3)c(Cl)nc2c1` gave AmpC inh detg inconclusive, NS1 function inh 15%, Shiga toxin inh 10, Cycloheximide cs 16* and AmpC inh no detg -40%.
